SMILES strings stand for the structures. The whole screen tested about 370,000 compounds, of which about 3,100 (0.84%) were called active. For the sample, actives were picked, then their nearest neighbours and some compounds at random. Unmarked numbers belong to inactive results.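 The calls were made as follows: active = inhibition above the mean of compounds lying between control limits plus 3 SD, set per campaign (cut at about 8.5% in these data); inactive = the rest.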

Inhibition data for 59 compounds are collected here from PubChem BioAssay AID720648 (The Scripps Research Institute Molecular Screening Center, 2013).

Chain of Disintegrin and metalloproteinase domain-containing protein 17 (Homo sapiens) (P78536 215-824 limits assumed): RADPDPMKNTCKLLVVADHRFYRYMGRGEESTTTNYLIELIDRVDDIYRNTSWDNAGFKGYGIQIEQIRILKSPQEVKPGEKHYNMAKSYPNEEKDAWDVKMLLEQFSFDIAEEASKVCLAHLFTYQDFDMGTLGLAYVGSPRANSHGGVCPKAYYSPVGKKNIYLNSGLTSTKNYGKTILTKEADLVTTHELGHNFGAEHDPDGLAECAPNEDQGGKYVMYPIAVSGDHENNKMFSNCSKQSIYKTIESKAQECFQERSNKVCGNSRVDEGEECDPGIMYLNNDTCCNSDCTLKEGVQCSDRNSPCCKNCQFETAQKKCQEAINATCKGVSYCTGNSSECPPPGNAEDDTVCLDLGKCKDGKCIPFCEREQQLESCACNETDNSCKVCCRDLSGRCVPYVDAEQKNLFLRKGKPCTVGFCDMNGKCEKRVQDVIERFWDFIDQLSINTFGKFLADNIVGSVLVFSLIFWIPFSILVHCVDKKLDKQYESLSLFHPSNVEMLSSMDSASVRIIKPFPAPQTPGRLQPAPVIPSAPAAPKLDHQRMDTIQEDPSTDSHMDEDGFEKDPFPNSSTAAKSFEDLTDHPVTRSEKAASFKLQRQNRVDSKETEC

The assay concerns the target Disintegrin and metalloproteinase domain-containing protein 17 (Homo sapiens) (UniProt P78536). Briefly: ADAM17 inhibitors, primary screen, biochemical, QFRET (AID 720648).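 Also: 0% = DMSO-only wells as the low control.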 The conditions noted are these: recombinant ADAM17, EDANS/DABCYL FRET peptide cleavage; at 6.95 µM; active compounds read high.
On to `C=CCN(C)CC#Cc1ccccc1`, for which the inhibition is 4%. The result for `O=C(O)CCC(=O)N(Cc1ccco1)c1nc(-c2ccccc2)cs1` reads -2.47%; that for `O=C1CC(c2ccc3c(c2)OCO3)N=C2N(CC3CC3)C/C(=C/c3ccccc3)N12` (centres undefined), -2.87%. In the case of `CC(=O)OC12CCCN(C1)/C(=C/c1ccncc1)C2` (centres undefined) it was -1.16%. In the case of `FC(F)(F)Oc1ccccc1C(c1nnnn1C1CCCCC1)N1CCN(C/C=C/c2ccccc2)CC1` (centres undefined) it was 9.77% (active).

Turning to `O=[N+]([O-])c1cc(S(=O)(=O)NCCc2ccccn2)ccc1Cl`, the inhibition is 0.55%. In the case of `Cn1nc(C(F)(F)F)c(C(=O)Nc2cccc(C(F)(F)F)c2)c1SCc1ccc(Cl)cc1` it was 19.8% (active).

On to `CC1(Cc2cccc(C#N)c2)C(=O)Nc2ccc(-c3cccc(C(F)(F)F)c3)cc21` (centres undefined), for which the inhibition was 11.2% (active). The result for `O=S1(=O)c2c(NCc3ccco3)cccc2Oc2ccccc2CN1Cc1cn(Cc2cccc(C(F)(F)F)c2)nn1` reads -1.67%; that for `COc1cccc(CNC(=O)C2CCCN(c3nc4ccccc4o3)C2)c1OC` (centres undefined), 1.62%; that for `Cc1ccc(OCc2nnc(SC/C=C/c3ccccc3)n2Cc2ccco2)cc1`, 10.7% (active).

Consider `O=C(CSc1nc2ccccc2n1Cc1ccccc1)NNC(=S)Nc1ccccc1`, for which the inhibition is 5.43%. The result for `COc1ccc(C(=O)OCCN(C)C2CN(Cc3cn(Cc4cccc(C)c4)nn3)S(=O)(=O)C2)cc1OC` (centres undefined) reads 0%. Take `O=C(CSc1nnc(-c2cccs2)n1Cc1ccco1)c1ccc2c(c1)OCO2`: the inhibition is 1.24%. In the case of `O=C(CSc1nc2ccccc2o1)N/N=C/c1ccccc1C(=O)O` it was -4.58%; in that of `NNC(=O)C1CCCn2c1nc1sc3c(c1c2=O)CCCC3` (centres undefined), 11.2% (active).

Consider `COc1ccccc1C(=O)CSc1nnc(-c2ccccn2)n1-c1ccccc1`, for which the inhibition was -0.51%.

Regarding `O=C(C1=C[C@H](c2ccc(C(F)(F)F)cc2)C[C@H](OCc2ccc(CO)cc2)O1)N1CCN(Cc2ccccc2)CC1`, the inhibition is 5.72%. For the compound `CC(C)(C)OC(=O)NCc1cc(F)ccc1/C=C/S(=O)(=O)NCCc1ccccc1`, the inhibition is 4.18%. The result for `O=C(Cc1ncc(C(F)(F)F)cc1Cl)Nc1cccc(Br)c1` reads 10.2% (active); that for `COc1ccc(-n2c(SCC(=O)Nc3ccccc3-c3ccccc3)nnc2-c2cccnc2)cc1`, -1.39%; that for `CCOC(=O)[C@]12CCCCC/C=C\1N(Cc1ccc(OC)cc1)C(=O)[C@H]2CC(=O)NCc1ccc(C)o1`, -1.43%. In the case of `Cc1ccc(C(=O)Nc2ccc(C)c(S(=O)(=O)N(C)C)c2)s1` it was 9.87% (active); in that of `COc1ccc(C2(CNC(=O)Cc3ccc(OC)c(OC)c3)CCCC2)cc1`, 0.4%; in that of `CCCCOCCCNC(=O)C[C@H]1C[C@@]2(C(=O)OC)C(=C[C@H](COCc3ccccc3)O[C@@H]2C)N(Cc2cccc3ccccc23)C1=O`, 6.38%. With `CCOC(=O)[C@]12CCCC=C1N(Cc1ccc(OC)cc1)C(=O)[C@@H]2CC(=O)NCc1cccs1`, the inhibition is -2.4%. In the case of `COc1ccc(C(c2nnnn2C2CCCC2)N2CCN(C/C=C/c3ccccc3)CC2)cc1` (centres undefined) it was -1.95%; in that of `Cc1ccc([C@H]2C[C@H](O)[C@@H](n3cc(COC(=O)c4ccccc4)nn3)CN2C(=O)C2CCCCC2)cc1`, -1.37%.

Take `O=C(CSc1nnc(Nc2ccccc2F)s1)NC1CCCC1`: the inhibition is -2.83%. The result for `CCOC(=O)c1csc(NC(=O)Nc2cccc(OC)c2)n1` reads -0.26%. The result for `CC(C)(C)NC(=O)C(c1cccnc1)N(C(=O)c1cnco1)c1ccc(C(C)(C)C)cc1` (centres undefined) reads -6.7%. In the case of `CCOc1ccc(OCC)c(-c2c(=O)n(OCc3ccc(Cl)cc3)c3ccccc3[n+]2[O-])c1` it was 9.36% (active); in that of `COc1ccccc1N(C(=O)Cn1nnc2ccccc21)C(C(=O)NCc1ccco1)c1ccc(C)o1` (centres undefined), -3.12%; in that of `CCC(C)(C)NC(=O)C(c1cccn1C)N(Cc1ccc(C)cc1)C(=O)Cn1nnc2ccccc21` (centres undefined), 0.71%.

In the case of `CC(C)CC1C(=O)N(Cc2cn(CC3CCCCC3)nn2)CCS(=O)(=O)N1Cc1ccc(-c2ccc(Cl)cc2)cc1` (centres undefined), the inhibition was -0.31%. In the case of `Cc1ccc(C)c(OCCC(=O)Nc2cccc(S(=O)(=O)N3CCCC3)c2)c1` it was 1.33%; in that of `COc1ccc(OCC(=O)OCC(=O)Nc2ccc(S(=O)(=O)N3CCCCC3)cc2)cc1`, -0.04%. In the case of `N/C(Cc1ccc([N+](=O)[O-])cc1)=N\OC(=O)COc1ccc2ccccc2c1` it was 10.8% (active); in that of `O=C(CSc1nc2[nH]c(=O)[nH]c(=O)c2s1)Nc1cccc(F)c1`, -3.92%. The result for `COc1ccc(/C=C2\CC3(OC(C)=O)CCCN2C3)cc1` (centres undefined) reads -3.86%; that for `C=CCN1C(=O)[C@H](CC(=O)NCCCN2CCCC2=O)[C@@]2(C(=O)OCC)CCCC=C12`, -6.27%; that for `O=C(CSc1nnc(SCc2ccc(Cl)cc2)s1)N/N=C/c1ccccc1Cl`, 0.99%. With `O=C(CCl)NC1CCCCN(Cc2cccc(C(F)(F)F)c2)C1=O` (centres undefined), the inhibition was -6.37%. In the case of `CCOC(=O)c1cccc(NC(=O)CCn2nnc3ccccc32)c1` it was -1.7%; in that of `Nn1c(SCC(=O)N2c3ccccc3Sc3ccccc32)nnc1-c1n[nH]c2c1CCC2`, 5.84%; in that of `O=C(CSc1nc2ccccc2s1)NN=Cc1ccc(O)cc1O`, 3.8%. In the case of `O=C(CSc1nnc(-c2ccccn2)n1-c1ccc(Cl)cc1)Nc1ccccc1-c1ccccc1`, the inhibition is 5.21%. The result for `COc1ccc(-c2cc(C3CCN(c4ncccc4[N+](=O)[O-])CC3)[nH]n2)cc1` reads 9.29% (active); that for `CCC(=O)Nc1ccc2c(c1)C(=O)N(C)[C@H]1CC[C@H](CC(=O)NCCOC)O[C@@H]1CO2`, -1.85%; that for `COc1ccc(C(CNC(=O)c2ccc(S(=O)(=O)Nc3ccccc3C)cc2)N2CCOCC2)cc1` (centres undefined), -1.54%.

On to `COc1ccc(S(=O)(=O)N2CCN(C(C)C(=O)Nc3ccc(C(C)C)cc3)CC2)cc1` (centres undefined), for which the inhibition was 12.4% (active).

`COc1ccc(C(C(=O)NC2CCCCC2)N(C(=O)CCl)c2ccccc2Cl)cc1` (centres undefined): the inhibition was -0.76%.

For the compound `CN(C(N)=NC(=O)/C=C/c1ccccc1)C(C#Cc1ccccc1)Cc1ccccc1` (centres undefined), the inhibition is 0.96%.

Turning to `C[C@@H]1ON(C)[C@H]2C[C@H]3c4[nH]c5cccc(-c6ccc7c(c6)OCO7)c5c4CCN3C[C@@H]12`, the inhibition is -16.2%. As to `CCOC(=O)[C@]12CCCC3=C1N(CCC3)C(=O)[C@@H](CC(=O)NCC13CC4CC(CC(C4)C1)C3)C2`, the inhibition was 0.7%.

As for `O=C1[C@H]2[C@@H](c3ccc(F)cc3)N3C(=O)N(c4ccc(C(F)(F)F)cc4)C(=O)[C@@]3(Cc3ccccc3)[C@H]2C(=O)N1C1CCCCC1`, the inhibition was 1.1%. The result for `COc1ccc(CN(C(=O)c2cccs2)c2nccs2)cc1OC` reads 0.3%.

Turning to `COc1ccc(N2C(=O)C(CC(=O)Nc3ccccc3)N(Cc3ccc(OC)c(OC)c3)C2=O)cc1` (centres undefined), the inhibition was -0.55%. The result for `FC(F)(F)c1cccc(Cn2ccc3ccc(-c4ccc5ccn(Cc6ccccc6)c5c4)cc32)c1` reads -14.4%.

As a reminder, the inhibition is the change of the read-out against control, counted positive when it falls.
